From PubChem BioAssay AID2289 (National Center for Advancing Translational Sciences (NCATS), 2010) come the findings set out here.

In all, about 340,000 compounds went through this assay and about 3,300 (0.97%) were called active. About 9% were inconclusive and are not listed. Calls come from the whole dose curve; as a rule, active = well fitted inhibition curve with a large enough effect; inconclusive = small, poorly fitted or top-dose-only effect, or effect the other way; inactive = flat fitted curve, though single readings scatter. Some of the results follow.
Potency is the fitted concentration of half-maximal effect.

The test can be described thus: qHTS Assay for Modulators of miRNAs and/or Inhibitors of miR-21. Note: nearly all actives have a fitted effect of over 55% in size. To be noted: HeLa miR-21-FLuc reporter, luciferase luminescence, 48 h; actives lower the signal. From the text:
MLSCN Grant: 1 R21 NS059478-01 Assay Provider: Qihong Huang, The Wistar Institute NCGC Assay Overview: MicroRNAs (miRNAs) are endogenously encoded small (~20-25 nucleotides), nonprotein-coding RNAs that are involved in post-transcriptional repression of target messenger RNAs (mRNAs) (Le and Hannon, 2004). Estimated to be involved in the regulation of 30% of all protein-coding mRNAs (Filipowicz et al., 2008), miRNAs play a significant role in many biological processes including cellular differentiation and tissue development (Ghildiyal and Zamore, 2009).
NCGC Assay Protocol Summary: Reagents: HeLa cells stably expressing firefly luciferase (FLuc) under the control of a CMV promoter (upstream) and a miR-21 binding sequence directly downstream of the gene. These cells endogenously express miR-21. Control compounds used were compound C3 (provided by collaborator), N6-phenyladenosine (MP Biomedicals, 0215379625), and DMSO. Assay Summary: 6uL of HeLa miR-21-FLuc cells in assay buffer (DMEM, Invitrogen #21063-029; 10% FBS, HyClone #SH30071.03) were dispensed at 2000cells/well (3.3 x 10^5 cells/mL) into Greiner solid-white TC-treated 1536-well plates using a Multidrop Combi (Thermo Fisher Scientific). Plates were incubated for one hour at 37 degree Celsius, 95% humidity, 5% CO2. These assay plates were then treated with 23nL of compound or DMSO using a Kalypsys pin tool, which allows for delivery of a 24-point titration of each compound to the assay plate, with a final compound concentration ranging from approximately 40uM to 5pM. Assay plates were then incubated for 48 hours. After incubation, plates were allowed to come to RT for one hour prior to delivery of 3uL of 3X luciferase detection reagent. After a 15 minute incubation to allow for cell lysis, luciferase activity was measured using a ViewLux CCD imager (PerkinElmer), with an average exposure time of 2-12 seconds. Keywords: NIH Roadmap, MLPCN, MLSMR, qHTS, miR-21, microRNA, firefly luciferase, FLuc.
(In qHTS, concentration-response curves come from the screen itself.)
As for `COc1ccc(CCc2nnc(CCC(=O)NCc3cc(C(C)C)no3)o2)cc1`, the Potency is 14.7 µM (active).
For the compound `O=C(O)c1cc(N/N=C/C=C/c2ccccc2[N+](=O)[O-])ccc1Cl`, the Potency is 3.29 µM (active).
In the case of `CNC(=O)c1ccc2nc(CCc3ccccc3)oc2c1`, the Potency was 5.85 µM (active).
Turning to `O=C(COc1ccccc1F)N/N=C1\CCCc2ccccc21`, the Potency was 3.29 µM (active).
For `Fc1ccc(OCc2nnc(-c3ccccc3Br)o2)c(Cl)c1`, the Potency is 13.1 µM (active).
`COc1ccc(-c2cc(CS(=O)(=O)c3ccccc3)on2)cc1`: the Potency is 4.65 µM (active).
In the case of `COc1ccc(-c2csc(N3CCOCC3)n2)cc1OC` it was 5.85 µM (active).
With `O=C1CCCC(O)=C1N=Nc1ccc2c(c1)OCO2` the figure was 14.7 µM (active); with `Cc1[nH]c2ccccc2c1/C=N/Nc1cccc(C(=O)O)c1`, 7.36 µM (active).
For the compound `C/C(=N\NC(=O)c1nn(C)cc1Br)c1ccc(NC(=O)c2ccncc2)cc1`, the Potency was 18.5 µM (active).
As to `Cc1ccccc1-c1nnc(SCC(=O)N(C)C2CCCCC2)o1`, the Potency is 14.7 µM (active).
In the case of `CN(C)CCCNc1cc(C(C)(C)C)nc2c(-c3ccccc3)cnn12` it was 2.93 µM (active); in that of `CC(C)c1nn2c(=O)cc(COC(=O)c3cccs3)nc2s1`, 8.26 µM (active); in that of `Cc1cccnc1Nc1nc(-c2ccc(O)c(O)c2)cs1`, 4.65 µM (active).
For the compound `Cc1ccc(-c2nnc(SCc3ccccc3)o2)cc1`, the Potency is 2.93 µM (active).
On to `O=[N+]([O-])c1ncccc1OCc1ccc(Cl)c(Cl)c1`, for which the Potency was 7.36 µM (active).
As for `Cc1ccc2nc(-c3ccc(SCC(=O)Nc4nc(C)cs4)nc3)[nH]c2c1`, the Potency was 1.47 µM (active).
In the case of `NS(=O)(=O)c1ccc(N/N=C/C=C/c2ccccc2[N+](=O)[O-])cc1` it was 3.29 µM (active); in that of `N/C(=N\OC(=O)c1cccc2ccccc12)c1ccncc1`, 16.5 µM (active).
On to `O=C(N=C1N=C2C=CC(Br)=CN2Cc2ccccc21)c1ccc([N+](=O)[O-])cc1[N+](=O)[O-]`, for which the Potency is 3.69 µM (active).
As for `Cc1ccc(-c2cc(NC(=O)c3ccccc3Cl)on2)cc1`, the Potency was 2.61 µM (active).
For the compound `CCOC(=O)/C=C/c1cnn(-c2ccccc2)c1`, the Potency was 2.33 µM (active).
As to `C/C(=N\Nc1ccc(Cl)c(C(=O)O)c1)c1ccc2c(c1)OCO2`, the Potency was 11.7 µM (active).
With `COC(=O)c1c(-c2cccs2)csc1NC(=O)c1cccc(Cl)c1` the figure was 0.656 µM (active); with `N#Cc1ccc(/C=C(\C(=O)C(=O)O)c2ccc3ccccc3n2)cc1`, 1.04 µM (active).
Take `Oc1ccccc1CNc1cccc2cccnc12`: the Potency is 18.5 µM (active).
In the case of `O=C(/C=C\c1ccc(-c2cccc([N+](=O)[O-])c2)o1)N1CCOCC1`, the Potency was 9.27 µM (active).
In the case of `Cc1nn(-c2ccccc2)c(Cl)c1/C=N/NC(N)=O`, the Potency is 16.5 µM (active).
As for `CCc1ccc2[nH]c(C(=O)Nc3ccc(Br)c(C)n3)cc2c1`, the Potency was 1.65 µM (active).
As to `COc1ccc(Nc2nc(N)nc(CSc3nnc(C)s3)n2)cc1`, the Potency was 18.5 µM (active).
For `COc1ccc(Cn2c(SCC#N)nc3ccc(N4CCOCC4)cc3c2=O)cc1`, the Potency is 6.56 µM (active).
Take `CC(=O)c1sc(-c2ccc(F)cc2F)nc1C`: the Potency is 14.7 µM (active).
With `CCn1c(/C=C/c2c[nH]c3ccccc23)nc2ccccc2c1=O` the figure was 0.414 µM (active); with `Cc1nnsc1C(=O)NNc1ccc(C(C)C)cc1`, 13.1 µM (active); with `COC(=O)c1sccc1N/N=C/c1cccc(Oc2ccccc2)c1`, 1.85 µM (active).
Consider `Cn1c(SCc2c(F)cccc2Cl)nnc1-c1cccs1`, for which the Potency was 6.56 µM (active).
In the case of `O=C(NCCN1CCOCC1)c1cc(-c2ccccc2)on1` it was 18.5 µM (active); in that of `O=c1oc2cc(O)ccc2cc1-c1nnc(Nc2ccccc2F)s1`, 0.369 µM (active); in that of `Clc1nc(-c2cccnc2)nc2scc(-c3ccccc3)c12`, 7.36 µM (active).
Turning to `COc1ccc2cc(-c3ccn[nH]3)ccc2c1`, the Potency was 0.927 µM (active).
For the compound `COc1ccc(CC(=O)Nc2cc3oc4ccccc4c3cc2OC)cc1`, the Potency is 14.7 µM (active).
As to `O=C(O)c1cccc(N/N=C/C2=C(Cl)c3cc(Cl)ccc3SC2)c1`, the Potency was 0.261 µM (active).
Take `COc1ccc(C(=O)NC2=Nc3ccccc3N=C(C)C2c2ccccc2)cc1` (centres undefined): the Potency was 13.1 µM (active).
Regarding `Nc1c(C(=O)N/N=C/c2cccnc2)cnn1-c1ccccc1`, the Potency is 16.5 µM (active).
In the case of `c1ccc(Nc2nnc(-c3cccc4ccccc34)o2)cc1`, the Potency was 1.85 µM (active).
For the compound `O=C(Nc1ncc(Cc2cccc(Cl)c2Cl)s1)C1CCCO1` (centres undefined), the Potency was 7.36 µM (active).
As to `COc1cccc(CNc2nc3nc(C)c(Cl)c(C)n3n2)c1`, the Potency is 10.4 µM (active).
With `Cc1cc(C)cc(N(CC(=O)Nc2ccc(-c3nc4ccc(C)cc4s3)cc2)S(C)(=O)=O)c1` the figure was 3.29 µM (active).
In the case of `Oc1ccc(/C=N/Nc2ccc(Cl)nn2)cc1O`, the Potency was 13.1 µM (active).
For `O=C(N/N=C/c1ccc(N2CCOCC2)cc1)c1cccs1`, the Potency was 3.29 µM (active).
As for `O=C(Nc1cc2c(cc1Br)OCCO2)c1ccco1`, the Potency was 6.56 µM (active).
Take `Cc1ccc(/C=N/Nc2ncc(Cl)cc2Cl)s1`: the Potency was 3.69 µM (active).
In the case of `O/N=C/c1cn(-c2ccc(Cl)cc2)nn1` it was 13.1 µM (active); in that of `O=C(Cn1cnc2ccccc2c1=O)c1ccc2ccccc2c1`, 7.36 µM (active); in that of `Cc1nn(-c2ccccc2)c(Cl)c1/C=N/Nc1nc2ccccc2[nH]1`, 0.293 µM (active).
With `O=C(O)c1ccc(/C=N/Nc2cccc(C(F)(F)F)c2)cc1` the figure was 7.36 µM (active); with `Cc1c(-c2nsc(NC(=O)c3cccs3)n2)nnn1-c1ccc(F)cc1`, 0.521 µM (active).
For the compound `COc1cccc(C(=O)/C=C/Nc2ccc(S(=O)(=O)Nc3onc(C)c3C)cc2)c1`, the Potency is 13.1 µM (active).
For the compound `Nc1nc(CSC(=S)N2CCCCC2)nc(Nc2ccccc2)n1`, the Potency was 11.7 µM (active).
On to `COC(=O)c1ccc(Cn2nnc3sc4c(c3c2=O)CCCC4)cc1`, for which the Potency was 6.56 µM (active).
In the case of `Cc1cccc(C)c1NC(=O)/C(C#N)=C/c1ccc(-c2ccc(C(=O)O)cc2)o1`, the Potency was 2.07 µM (active).
Turning to `C=CCNc1ncnc2c1cnn2-c1ccc(Cl)cc1`, the Potency is 0.329 µM (active).
With `Cc1csc2ncc(C(=O)NCCc3ccccc3)c(=O)n12`, the Potency is 16.5 µM (active).
With `O=C1C[C@H]2[C@H](CO)[C@@H](OC(=O)c3ccc(-c4ccccc4)cc3)C[C@H]2O1`, the Potency was 7.36 µM (active).
With `O=C(O)CCc1ccc(S(=O)(=O)Nc2ccccc2C(=O)NCCc2ccccc2)cc1` the figure was 6.56 µM (active); with `O=C(OCc1csc(-c2ccccc2)n1)c1ccc(O)cc1`, 14.7 µM (active); with `CCOC(=O)CSc1nc(N)c(C#N)cc1C#N`, 8.26 µM (active).
Regarding `O=C(Nc1ccc(Cl)cc1)c1ccc(-c2ccccn2)s1`, the Potency was 0.736 µM (active).
As for `Brc1ccc2oc(-c3ccn[nH]3)cc2c1`, the Potency is 2.93 µM (active).
